Among the data in PubChem BioAssay are GFP response, % of DMSO values, retold here.

The structures appear in SMILES notation. A number with no mark means an inactive call.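 The calls were made as follows: active = GFP response above 150% of the DMSO level; inconclusive = fewer than 70 events counted for a yeast strain; inactive = the rest.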

The assay is described as follows: AGP1-GFP expression modulators, hit retest, confirmation, cell-based, flow cytometry, S. cerevisiae, cherry picks (AID 2273).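 Also: median GFP channel fluorescence over the whole cell population gate.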 The settings on record: S. cerevisiae AGP1-GFP strain, 3 h, at 10 µM.

With `O=c1[nH]c(=O)n([C@H]2C[C@H](O)[C@@H](CO)O2)cc1F`, the GFP response, % of DMSO was 102%.

For the compound `C[C@]12CCC(=O)C=C1CC[C@@H]1[C@@H]2C(=O)C[C@@]2(C)[C@H]1CC[C@]2(O)C(=O)CO`, the GFP response, % of DMSO is 104%. The figure for `Nc1nc2c(ncn2COCCO)c(=O)[nH]1` is 102%; for `CC(=O)[C@@]1(O)CC[C@H]2[C@@H]3CCC4=CC(=O)CC[C@]4(C)[C@H]3CC[C@@]21C` it is 96.5%; for `O=C(Nc1ccc(F)cc1)c1cc2cc(Cl)ccc2[nH]1` it is 102%. The figure for `O=C(Nc1nc(-c2ccccc2)cs1)c1cccc([N+](=O)[O-])c1` is 108%; for `COc1ccc(Sc2ncnc3onc(C)c23)cc1` it is 99.1%.
